Shown are actives, neighbours in structure and some others; about 4.7% of the full set was active somewhere.
D1 potentiator: enhances dopamine response at the human D1 receptor; P21728; HEK293 TREx D1 cells, calcium flux, dopamine EC20 potentiation; potentiation, % at 10 µM; 360,000 tested, 0.036% active; AID 504651; in the data active = potentiation above about 30%
Target sequence (P21728 whole entry, looked up): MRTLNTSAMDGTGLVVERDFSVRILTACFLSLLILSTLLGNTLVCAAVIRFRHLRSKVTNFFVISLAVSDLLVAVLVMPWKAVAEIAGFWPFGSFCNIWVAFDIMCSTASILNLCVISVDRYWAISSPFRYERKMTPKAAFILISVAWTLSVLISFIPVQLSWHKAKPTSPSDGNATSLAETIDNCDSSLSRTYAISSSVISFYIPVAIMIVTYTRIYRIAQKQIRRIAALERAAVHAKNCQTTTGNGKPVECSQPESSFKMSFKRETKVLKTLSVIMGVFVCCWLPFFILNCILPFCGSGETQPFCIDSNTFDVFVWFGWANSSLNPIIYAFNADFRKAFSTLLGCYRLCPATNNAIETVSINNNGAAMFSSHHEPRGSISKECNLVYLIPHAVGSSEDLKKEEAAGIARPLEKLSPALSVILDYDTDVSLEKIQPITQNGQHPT
D1 antagonist: antagonists of human D1 dopamine receptor; P21728; HEK293 TREx D1 cells, calcium flux, dopamine EC80; stronger effect = lower value; activity change, negative = inhibition, % at 10 µM; 360,000 tested, 3.2% active; AID 504652; in the data active = activity change below about -30%
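After overnight tetracycline induction at 30 C, force-coupled D1 HEK293 cells took up a no-wash calcium dye at room temperature. Compounds were added and monitored 180 s, and the response to EC80 dopamine was then recorded.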
D1 agonist: activates the human D1 dopamine receptor. HEK293 T-REx D1 cells, calcium flux, agonist mode. P21728. AID 504660. activation, % at 2 µM. 360,000 tested, 1% active
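Agonism was scored from calcium flux recorded over 180 s (1 read/s) after pintool compound addition, following a 10-cycle baseline. Cells were inducible force-coupled HEK293 TREx D1, plated overnight at 30 C and loaded with no-wash calcium dye.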
TRHR agonist: TRH receptor (human) agonism. activation, % at 2 µM. TRHR cells, calcium flux fluo-8, FDSS agonist mode. AID 493084. 360,000 tested, 0.18% active
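Fluo-8-loaded TRHR cells; 10 s baseline, compound added, kinetic Ca2+ fluorescence read 1/s, agonist mode.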
TRHR PAM: allosteric enhancers of human TRH receptor. enhancement, % at 2 µM. P34981. 360,000 tested, 0.66% active. TRHR cells, fluo-8 calcium fluorescence, EC20 TRH enhancement; in the data active = enhancement above about 30%
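Enhancer read-out: after compound pinning and an initial kinetic agonist-mode read, an EC20 of TRH (10 nM final) was injected and fluo-8 calcium signal (Ex 480/Em 530) followed at 1 s/cycle for 100 cycles in TRHR-expressing cells.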
A number is an active result; - = inactive; . = not tested or not shown; ! = not confirmed by another sample. Cut-off read from the data, not from the text of the source, unless noted: active = activation above about 30%; inactive = the rest.

SMILES	D1 potentiator	D1 antagonist	D1 agonist	TRHR agonist	TRHR PAM
CC(C(=O)Nc1ncc([N+](=O)[O-])s1)N1C(=O)c2ccccc2S1(=O)=O (stereo not drawn)	-	-35	-	-	-
O=C(Nc1cccnc1)c1ccc(-c2ccccc2)cc1	-	-30.3	-	-	-
c1cc2c3c(cccc3c1)NC1(CCC3(CC1)Nc1cccc4cccc(c14)N3)N2	-	-40.2	-	-	-
O=C(CCC(=O)N1CC2CCCN2c2ccccc21)NCc1ccc(F)cc1 (stereo not drawn)	-	-	-	-	-
O=C(CNC(=O)c1ccc(Br)o1)NCC(=O)OCc1ccccc1	-	-	-	-	30
CCCCCCCCNC(C)C(O)c1ccc(SC(C)C)cc1 (stereo not drawn)	-	-	50	-	-
CCOC(=O)COc1ccc(C)cc1C(=O)c1ccn2nc(-c3ccc(F)cc3)cc2n1	-	-	-	-	-
Cc1c(Cl)cccc1NC(=O)CSc1sc2c(O)cc(=O)[nH]c2c1C#N	-	-	-	-	-
COC(=O)c1ccccc1NC(=O)C1=CC(c2ccc(C)cc2)=NS(=O)(=O)N1C	-	-	-	-	-
Cc1nc2ccc(NC(=O)c3sccc3C)cc2s1	-	-39	-	-	-
CC(C)CC(=O)NCC(c1ccc2c(c1)OCO2)N1CCN(c2ccccc2)CC1 (stereo not drawn)	-	-	-	-	-
COc1ccc(Br)cc1Cn1nnc(C(=O)Nc2cccc(SC)c2)c1N	-	-	-	-	-
O=C(CCc1c[nH]c2ccccc12)N=Nc1c(O)[nH]c2ccccc12	-	-44	-	-	-
S=C(Nc1ccccc1)Nc1ccc(Cl)cc1Cl	-	-	-	-	-
CCCCn1c(NC(=O)c2ccccc2)c(C#N)c2nc3ccccc3nc21	-	-	34.7	-	-
CC(=O)N1CCc2c(sc3c2c(=O)n(-c2cccc(Cl)c2C)c(=O)n3Cc2ccccc2C)C1	-	-	-	-	-
COc1ccc(CC(=O)Nc2sc3c(c2C(=O)Nc2c(C)cccc2C)CCCCC3)cc1	-	-	-	-	-
COC(=O)c1c(C)oc2ccc(N(C(=O)c3ccncc3)S(=O)(=O)c3ccc(OC)cc3)cc12	-	-48	-	-	-
Cc1ccc(C(=O)NCCCNC(=O)c2ccccn2)cc1	-	-	-	-	-
Cc1cc(C)n2nc(SCC(=O)Nc3ccc(O)cc3)nc2n1	-	-	-	-	-
Nc1cccc(N2C(=O)c3cccc4c(N)ccc(c34)C2=O)c1	-	-	156.0	127.3	-
CCOC(=O)Cn1c(CN2CCN(c3ccc(OC)cc3)CC2)nc2c1c(=O)[nH]c(=O)n2C	-	-	-	-	-
O=C(c1ccc2c(c1)OCCO2)N(Cc1cccnc1)c1nc2ccc(F)cc2s1	-	-	-	-	-
CC1CCCC(NC(=O)c2ccc(CNc3c(N4CCCC4)c(=O)c3=O)cc2)C1C (stereo not drawn)	-	-32.1	-	-	-
CCN(CCn1cccn1)C(=O)c1cc(COc2ccc(F)c(F)c2)on1	-	-32	-	-	-
SMILES	D1 potentiator	D1 antagonist	D1 agonist	TRHR agonist	TRHR PAM
O=C(CS(=O)(=O)c1cccc2nsnc12)NCc1ccc(Cl)cc1	-	-	-	-	-
CCc1ccc(N=C2NC(=O)/C(=C/c3cc(OC)c(O)c(OC)c3)S2)cc1	-	-	-	-	-
O=C(NCCCc1nc2ccccc2n1Cc1ccc(Cl)cc1)c1ccco1	-	-31	81	-	-
CCOC(=O)c1ccc(NC(=O)CN2C(=O)c3cccnc3Oc3ccc(Cl)cc32)cc1	-	-	-	-	-
Cc1c(C(=O)Nc2ccccc2)sc2nc[nH]c(=O)c12	-	-32.9	-	-	-
COc1cc(CNc2ccc3[nH]c(=O)[nH]c3c2)ccc1OCc1ccccc1C	-	-57	-	-	-
CCc1ccccc1N(CC)C(=O)CCc1nc(-c2ccc(C)cc2)no1	-	-	34	-	-
Cc1ccc(C)c(C2=CSC3=NS(=O)(=O)CCN23)c1	-	-	-	-	-
CCOC(=O)Nc1ccc2nc3n(c(=O)c2c1)CCCCC3	-	-	-	-	-
CCOC(=O)c1cc(C)n(CC2CCC(C(=O)Nc3ccc(C)cc3)CC2)c1C (stereo not drawn)	-	-	-	-	-
CCCCC(=O)NNC(=S)NC(=O)c1ccc(C)cc1	-	-	60.4	-	-
CN(CC(=O)Nc1ccccc1Cl)C(=O)Cn1cc(C(F)(F)F)ccc1=O	-	-33	-	-	-
CCOc1cc(C(=O)N2CC(=O)Nc3ccc(C)cc3C2c2ccccc2)cc(OCC)c1OCC (stereo not drawn)	-	-	-	-	-
NNC(=O)CCC(=O)Nc1ccccc1	-	-32.8	-	-	-
O=C(CN1CCCCCC1)N1c2ccccc2Sc2ccccc21	-	-	-	-	-
COc1ccc(Cn2ccnc2SCC(=O)Nc2cc(C(F)(F)F)ccc2Cl)cc1	-	-	-	-	-
CCOC(=O)c1oc2ccc(S(=O)(=O)n3nc(-c4ccc(C)cc4)cc3N)cc2c1C	-	-	-	-	42!
O=C(Nc1ccccc1Oc1cccnc1)C1CCCN(C/C=C/c2ccc(F)cc2)C1 (stereo not drawn)	-	-30	-	-	-
NS(=O)(=O)c1ccc(CCNCc2cc(Br)ccc2OCc2ccccc2F)cc1	-	-31	-	-	-
CCOC(=O)c1c(C)[nH]c(C(=O)O)c1C	-	-	-	-	-
Cc1cc2c(cc1NS(=O)(=O)c1ccc(Br)cc1)n(C)c(=O)c(=O)n2C	-	-	-	-	-
CCOC(=O)c1sc(NC(=O)c2c(-c3ccccc3)c(-c3ccccc3)nn(C)c2=O)nc1C	-	-	-	-	-
CCOC(=O)N1CCN(S(=O)(=O)c2ccc(OC)c(Cl)c2)CC1	-	-31	-	-	-
COc1ccc(-c2noc(N3CCC(C(=O)NCc4ccc(F)cc4)CC3)n2)cc1	-	-36.2	-	-	-
CCN(CC)CCC(c1ccc(OC)cc1)c1c(O)cc(OC)cc1OC (stereo not drawn)	-	-31.5	-	-	-
CCOc1ccc(NC(=O)CN(Cc2ccccc2)S(=O)(=O)c2ccc3nc(C)sc3c2)cc1	-	-	-	-	-
CC(C)(C)C(=O)COC(=O)CNC(=O)c1ccc(Oc2ccccc2)cc1	-	-49	159	-	-
CN1CCN(c2ccc(NC(=O)Cc3ccccc3)cc2)CC1	-	-39.5	-	-	-

Bioassay records: PubChem BioAssay, National Center for Advancing Translational Sciences (NCATS)
